Measurements taken from the supplement of paper PMC6555819.

tested on: VDR:RXRa (NR concentration 270 nM, RXRa partner concentration 90 nM); test: PBM binding z-score (relative to random genomic background probes); higher = stronger binding; sequences stand for … in GC…GCGATTGACAGCGTAGAATGAAGG
Experimental: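 Protein-binding microarray (Agilent 4x180K custom design, double-stranded 60-nt probes: 5' GC cap, 34-nt variable region, 24-nt constant primer region; full probe sequence given). Purified or IVT nuclear receptor:RXRα heterodimers (3:1 NR:RXRα, mostly 270:90 nM) or homodimers were incubated for 1 h in PBS with 2% milk and no ligand, then detected with Alexa488 antibodies. Fluorescence from o1-orientation probes (~5 replicates averaged) was converted to z-scores against 500 random hg19 background probes. Variable regions are seed direct-repeat (DR0–DR5) sites, all their single-nucleotide variants and half-site ablations.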

| Sequence | PBM binding z-score |
| --- | --- |
| CCGACTGGGGCAGAAAGATTACCATACCATCCGG | -0.535 |
| AGTCAAAGTACACTAGGTAACGTAAGATTCAGCT | -0.00797 |
| AGGATGAGGTTATTAAGATCAGGGAATTGCGGTC | 2.66 |
| GTATATAGGTAATACAAGGTGAAAGTCCGATTGT | 0.822 |
| CGTCCAAGGTCAATGCTTGGTCAGTGAAAGCATT | 3.69 |
| CCTAGTGGGCCACGAAAGGTCATTGATTCAGTGA | 4.05 |
| CCTACAGGGCCAAAAAGGTCATTGATGCCGATAA | 5.62 |
| CCTAGCAGGCCAGGGTCATTCAAGCATTTCGCTT | 3.48 |
| TTACCAAGGCGAAGGTCGTTGATCCCTCTGTAGA | 0.836 |
| CCTATTAGTTCACCATAAGGGCAACCGAAGCTCG | 2.6 |
| TCTTGTAAATCAAGCAGGTTAAGAAAGCCTGAGT | 0.479 |
| CAGCCTAGGACAGGGCCAGTATAGGAGGAACGTT | -0.833 |
| TCGAGTAGGGTAGGGGCATTCAGAATGGCGTCGA | 0.426 |
| GGACCGAGGGCATTCGAGTTGATAGCATGGCGAT | 3.66 |
| CAAACTAGGTCAGGAGGTCAAAGTCCGCTTCCCG | 5.18 |
| TCATATATGTAAAGGTGAAAGTCGAACGATATGA | 1.17 |
| CCTTGCGGGTCACGAGGTTATAGCACGACGAGCG | 4.93 |
| ACAGACAAGTGATGAAGGTAACTCAGGCTATCAT | -0.0224 |
| TACCCTAGGTCAGATCGGGCCAGTATACGCTATA | 1.17 |
| ACTAGTTGGTCAGCTGAGGTCACACATAATTCGG | 4.49 |

| Sequence | PBM binding z-score |
| --- | --- |
| TCTTGGAGATCAAAGGTTAAGAAAGCCGAAGCCT | 1.57 |
| CGTCCAAGGTCAAAGGTCAGTCAAGAGATGACGG | 6.84 |
| TCTATTAGTTGATTAGGGTAACCGAAACAGCGGA | 0.996 |
| AGTATTAGTTGACTTAGGGCAACCGATACGACGC | 0.573 |
| CGAACTAGGTCATTGACAGGACAGCGAATAGTAA | 2.05 |
| CCAGACAGGTCAGAAGGTAACTCAGCCTCGATTA | 1.44 |
| ATATCTAGGTAAAGTTCAGTGAAAGATCGATAGA | 1.53 |
| CAAACTAGGTCACGAAAGGTCACAGTCGAATGAC | 6.75 |
| ATATGTAGGTTACATACGGGTCATTCAGGCTATG | 4.14 |
| CGAACGAGGGTATGAGTTGATAGCAAATGCCGAT | -0.175 |
| TCATATAGGTAAAGGTGAAAGTAGAACGATATGA | 1.01 |
| GCTTATAGATCAAGGTTAAGAAAGACTAAGCTAA | 0.244 |
| TAGCCTAGGTCATGCGGGCCCGTATAGTGTCGGC | 1.97 |
| ACAGACAGGTGAGTGAAGGGAACTCAGCTGGACG | -0.408 |
| GCGACTGGGGCAAAGCAGGCTACCATAAGGTTGG | -0.662 |
| TCTAGTTGGTTAAAGGTCACACACTCGAAATGCG | 4.86 |
| CCTTACGGGTCACTGACCGGTTATAGCATTTGGA | 3.34 |
| AATACAGGGTCATCGAAGGCCAGAGTACGCACAG | 5.49 |
| TCTTGTAGATCAGCAGGTTAAGAATGCTGGCCAA | 0.397 |
| AGAATGAGGTTATTAAGATTAGGGAATTGCGGTC | 1.29 |
